# Experimental data reported in PubChem BioAssay (NCATS).
# Results filed as inconclusive are left out. Calls of active or inactive are those of the source. Calls come from the whole dose curve.
# Experiment: Confirmatory qHTS to identify inhibitors of SARS-CoV-2 cell entry (AID 1645844); note: nearly all actives have a fitted effect of over 45% in size
# Conditions: SARS-CoV-2 pseudotyped particle cell entry, luciferase; series mostly up to 57.2 µM; activity, negative = inhibition: at the top concentration
# Text: Assay Provider: Wei Zheng, Ph.D.
# National Center for Advancing Translational Sciences, National Institute of Health, Rockville, MD.
# SARS-CoV-2 spike protein, within the viral envelope, mediates viral attachment and infection of host cells. The SARS-CoV-2 spike protein specifically binds to the host receptor ACE2 (Angiotensin-converting enzyme 2). This interaction promotes endocytosis of the viral particle, additional events lead to viral-host cell membrane fusion and release of the viral contents, allowing viral replication.
# While SARS-CoV-2 requires BSL-3 facilities for live virus work, pseudotyped partices (PP) that incorporate SARS-CoV-2 spike proteins without replication elements could facilitate studies on viral entry mechanisms in a BSL-2 setting. This PP cell entry assay could also enable screening of small molecule compound libraries in BSL-2 setting to identify inhibitors of SARS-CoV-2 cell entry.
# SEQUENCE No. (e.g., 1, 2, 3, etc.); […] (e.g., Cells, Incubation, Reagent, etc.); VALUE and DESCRIPTION.
# 1. Cells. Seed 1500 HEK293-ACE2 cells (Expi293F with stable expression of human ACE2) in 2 uL/well media (DMEM, 10% FBS, 1x L-glutamine, 1x Pen/Strep, 1 ug/ml puromycin) in white 1536-well assay plates (Greiner #782073).
# 2. Incubation. Incubate at 37C with 5% CO2 overnight (~16 h).
# 3. Compounds. Dispense 23 nL/well compounds in DMSO via pin transfer.
# 4. Incubation. Incubate for 1 hr at 37C 5% CO2.
# 5. Reagent. Dispense 2 uL/well of SARS-CoV-2-S pseudotyped particles (PP). [a] PPs are produced with murine leukemia virus pseudotyping). [b] SARS-CoV-2-S is Wuhan-Hu-1 sequence (BEI #NR-52420) with C-terminal 19 amino acid truncation.
# 6. Centrifugation. […]
# 7. Incubation. Incubate at for 48 hr at 37C 5% CO2
# 8. Centrifugation. Remove supernatant with gentle centrifugation using a Blue Washer (BlueCat Bio).
# 9. Reagent. Dispense 4 uL/well of Bright-Glo Luciferase detection reagent (Promega #E2620).
# 10. Incubation. Incubate for 5 min at room temperature.
# 11. Detection. Read luminescence signal (Viewlux plate reader, PerkinElmer). Data was normalized with wells containing SARS-CoV-2-S PP as 100%, and wells containing bald PP (no fusion protein) as 0%.
# % is set by controls: 0 for no effect and ±100 for the full control effect; potency is the fitted concentration of half-maximal effect.
SMILES,Potency,"activity, negative = inhibition"
C[C@H]1CCC/C=C/C2C[C@H](O)C[C@H]2[C@H](O)/C=C/C(=O)O1 (stereo not given in full),0.857 µM (active),–
CC(C)c1cnn2c(NCc3ccccc3)cc(N[C@@H](CO)[C@H](O)CO)nc12,0.607 µM (active),–
COCCOC(=O)C1=C(C)NC2=C(C(=O)CC(c3ccccc3OC)C2)C1c1cccc(O)c1 (stereo not given),–,-18.4% (inactive)
CC[C@]1(O)C[C@H]2CN(CCC3=c4ccccc4=N[C]3[C@@](C(=O)OC)(c3cc4c(cc3OC)N(C)[C@H]3[C@@](O)(C(N)=O)[C@H](O)[C@]5(CC)C=CCN6CC[C@]43[C@@H]65)C2)C1,0.0764 µM (active),–
COc1ccc(/C=C/C(=O)Nc2ccccc2C(=O)O)cc1OC,0.429 µM (active),–
CS(=O)(=O)N(Cc1ccco1)CC(O)Cn1c2ccccc2c2ccccc21 (stereo not given),6.81 µM (active),–
COc1cc2c(cc1Cc1cccc(Cl)c1F)c(=O)c(C(=O)O)cn2[C@H](CO)C(C)C,0.0607 µM (active),–
CCC(c1ccc(O)cc1)C(CC)c1ccc(O)cc1 (stereo not given),27.1 µM (active),–
CO[C@@H]1[C@@H](OC2OC(C)C(OC3CC(C)(O)C(OC(=O)CC(C)C)C(C)O3)C(N(C)C)C2O)[C@@H](CC=O)C[C@@H](C)C(=O)/C=C\C2O[C@H]2C[C@@H](C)OC(=O)C[C@H]1OC(C)=O (stereo not given in full),0.0152 µM (active),–
O=C(NCCCCN1CCOCC1)c1cc2ccccc2o1,–,-26.1% (inactive)
CCCCC(C)(C)[C@H](O)C=C[C@H]1[C@H](O)CC(=O)[C@H]1CC=CCCCC(=O)O,17.1 µM (active),–
O=C(O)c1ccc(Nc2ncc3c(n2)-c2ccc(Cl)cc2C(c2c(F)cccc2F)=NC3)cc1,0.242 µM (active),–
CC(C)[C@H](CO)Nc1nc(Nc2cccc(Cl)c2)c2ncn(C(C)C)c2n1,8.57 µM (active),–
CC[C@@](C)(Nc1ccnc(-c2c[nH]c3ncccc23)n1)C(=O)NCC(F)(F)F,–,0% (inactive)
C/C(=C\c1csc(C)n1)[C@@H]1C[C@@H]2O[C@@H]2CCC[C@H](C)[C@H](O)[C@@H](C)C(=O)C(C)(C)[C@@H](O)CC(=O)O1,0.121 µM (active),–
COc1cc([C@@H]2c3cc4c(cc3[C@H](O)[C@H]3COC(=O)[C@@H]23)OCO4)cc(OC)c1OC,12.1 µM (active),–
N[C@@H](Cc1ccc(O)c(O)c1)C(=O)O,3.83 µM (active),–
CC(C)c1nn(-c2c(Cl)cccc2Cl)c2nc(Cc3ccc(OCCO)cc3)[nH]c(=O)c12,0.0341 µM (active),–
Cc1cc(C(=O)N2CCN(c3cccc(Cl)c3)CC2)n(-c2ccccc2)n1,6.81 µM (active),–
COc1ccc(S(=O)(=O)Nc2cccnc2Nc2ccc(O)cc2)cc1,1.21 µM (active),–

SMILES,Potency,"activity, negative = inhibition"
COc1ccc(Nc2cc(-c3cnc(N)nc3)nc(N3CCOCC3)n2)cn1,0.341 µM (active),–
NC(=O)c1cccc2cn(-c3ccc([C@@H]4CCCNC4)cc3)nc12,4.29 µM (active),–
CNC(=O)c1nn(C)c2c1C(C)(C)Cc1cnc(Nc3ccc(N4CCN(C)CC4)cc3)nc1-2,3.04 µM (active),–
O=C1NCCc2[nH]c(-c3ccncc3)cc21,9.61 µM (active),–
Cc1c(-c2ccc(O)cc2)n(Cc2ccc(OCCN3CCCCCC3)cc2)c2ccc(O)cc12,15.2 µM (active),–
CN1c2ccccc2C(=O)N2CCc3c([nH]c4ccccc34)C21 (stereo not given),6.81 µM (active),–
CC[C@H](C)C(=O)O[C@H]1CCC=C2C=C[C@H](C)[C@H](CC[C@@H]3C[C@@H](O)CC(=O)O3)[C@H]21,–,-67.7% (inactive)
COc1c(OCCCN2CCOCC2)ccc2c3n(c(=NC(=O)c4cnc(N)nc4)nc12)CCN3,0.312 µM (active),–
CO[C@H]1C(=O)[C@]2(C)[C@@H](OC)C[C@H]3OC[C@@]3(OC(C)=O)[C@H]2[C@H](OC(=O)c2ccccc2)[C@]2(O)C[C@H](OC(=O)[C@H](O)[C@@H](NC(=O)OC(C)(C)C)c3ccccc3)C(C)=C1C2(C)C,0.0482 µM (active),–
CC(=O)O[C@H]1C(=O)[C@@]2(C)C([C@H](OC(=O)c3ccccc3)[C@]3(O)C[C@H](OC(=O)[C@H](O)[C@@H](NC(=O)c4ccccc4)c4ccccc4)C(C)=C1C3(C)C)[C@]1(OC(C)=O)CO[C@@H]1C[C@@H]2O (stereo not given in full),0.0429 µM (active),–
CCN(CCO)CCCOc1ccc2c(Nc3cc(CC(=O)Nc4cccc(F)c4)[nH]n3)ncnc2c1,0.681 µM (active),–
CCN(CC)CCOCCOC(=O)C(CC)(CC)c1ccccc1,–,-37.1% (inactive)
NCC(=O)Nc1ccc(-n2nc(C(F)(F)F)cc2-c2ccc3c(ccc4ccccc43)c2)cc1,15.2 µM (active),–
COc1ccc(F)c(F)c1C(=O)c1cnc(NC2CCN(S(C)(=O)=O)CC2)nc1N,0.0681 µM (active),–
C[C@@]1(C(=O)Nc2ccc(F)nc2)CCCN1c1nc(Nc2cc(C3CC3)[nH]n2)c2cccn2n1,0.171 µM (active),–
COc1cc(C)c(Sc2cnc(NC(=O)c3ccc(CNC(C)C(C)C)cc3)s2)cc1C(=O)N1CCN(C(C)=O)CC1 (stereo not given),9.61 µM (active),–
Nc1ccc(C(=O)Nc2cccc(-c3nc(N4CCOCC4)c4oc5ncccc5c4n3)c2)cn1,0.192 µM (active),–
CN1C(=O)C[C@H](C(=O)N[C@@H](Cc2cnc[nH]2)C(=O)N2CCC[C@@H]2C(N)=O)NC1=O,19.2 µM (active),–
Cc1cccc(Nc2nc(-c3ccncc3)cs2)c1,4.29 µM (active),–
COc1cc([C@@H]2c3cc4c(cc3[C@@H](O[C@@H]3O[C@@H]5CO[C@@H](C)O[C@@H]5[C@H](O)[C@@H]3O)[C@H]3COC(=O)[C@H]23)OCO4)cc(OC)c1O,0.541 µM (active),–
